From PubChem
Lassa entry inh: inhibitors of Lassa virus binding or cell entry | Potency, µM (titrated, usually from 37.9 µM), without a hit: at the top dose activity change, negative = inhibition, usual class: inhibitors | Lassa virus pseudotype entry inhibition, cell reporter | hit rate 1.2% among 300,000; calls by dose curve; tested in HEK293 cells; further: potency means the concentration at half of the fitted maximal effect; on the % scale 0 is the no-effect control and ±100 the full control effect; nearly all actives have a fitted effect of over 50% in size
CHX counter: affects cycloheximide protein synthesis inhibition readout, counter-screen; cell reporter, cycloheximide protein synthesis inhibition counterscreen; max response, %; hit rate 12% among 300,000; AID 2314; in the data active means max response mostly above about 13%, no sharp cut-off; inactive means mostly below about 14%; further: read at 38.3 µM for the half of the compounds with a filed dose; 0% is about no effect
Marburg entry inh: inhibitors of Marburg virus binding or cell entry; AID 540276; Potency, µM (top dose mostly 37.8 µM), without a hit: at the highest dose activity change, negative = inhibition, hits mostly inhibitors; hit rate 1.8% among 300,000; Marburg virus pseudotyped entry inhibition, cell reporter; calls by dose curve; tested in HEK293 cells; further: potency means the concentration at half of the fitted maximal effect; on the % scale 0 is the no-effect control and ±100 the full control effect
Pf growth 96h: P. falciparum growth inhibition at 96 hour, primary screen for plastid delayed-death inhibitors | Potency, µM (titrated, usually from 28.7 µM), for inactives: top-dose activity change, negative = inhibition, most hits filed as inhibitors | P. falciparum luciferase reporter growth, 96 h | hit rate 6.9% among 320,000; further: potency means the concentration at half of the fitted maximal effect; on the % scale 0 is the no-effect control and ±100 the full control effect
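P. falciparum expressing integrated firefly luciferase grown in erythrocytes (2% hematocrit, 0.05% parasitemia final) with compounds for 96 hours at 37 C, 5% CO2. Growth inhibition read as loss of luminescence after adding luciferase detection reagent.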
Pf growth 48h: P. falciparum growth inhibition at 48 hours (one generation). hit rate 5.9% among 310,000. AID 504832. P. falciparum luciferase growth in erythrocytes, 48 h. Potency, µM (series often up to 28.7 µM), without a hit: top-dose activity change, negative = inhibition, usual class: inhibitors; further: potency means the concentration at half of the fitted maximal effect; on the % scale 0 is the no-effect control and ±100 the full control effect
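Luciferase-expressing parasites in RBCs, 2% Hct / 0.1% parasitemia final; RPMI 1640 + 0.5% Albumax; 37 C, 5% CO2, one generation; luminescence read-out, lower signal = inhibition.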
Shiga toxin inh: blocks Shiga toxin action in Vero cells; Vero cells, Shiga toxin protein synthesis inhibition reporter; inhibition, % at 38.7 µM; AID 2315; hit rate 9.2% among 290,000; in the data active means inhibition mostly above about 28%, no sharp cut-off; inactive means mostly below about 43%; further: 0% is about no effect
Starred values were filed as active, the others as inactive; i = inactive; ? = inconclusive; . = no result given; + = active, no number; [ ] = another dose, or the depositor's remark. Only some compounds are listed: those with a hit (about 19% of all), similar ones and a draw of the others. Unless noted, the call rests on the fitted dose curve; in most records, active means well fitted inhibition curve with a large enough effect; inconclusive means small, poorly fitted or top-dose-only effect, or another doubt; inactive means no such curve, though single readings can be large or run the other way.

SMILES	Lassa entry inh	CHX counter	Marburg entry inh	Pf growth 96h	Pf growth 48h	Shiga toxin inh
C=CCNc1nnc(Cc2ccc(C(C)C)cc2)c(=O)[nH]1	.	1	.	?	?	16
O=c1/c(=C\c2cccnc2)sc2nc3ccccc3n12	?	31*	?	3%	60%	127*
Cc1ccc2c(c1)c1c(n2C)-c2[nH]ncc2CC1	?	15*	27%	44%	94%	78*
COC(=O)C1=CO[C@@H](OC2OC(CO)C(O)C(O)C2O)[C@@H]2C(CO)=CC[C@H]12 (stereo not given in full)	25%	-2	10%	-2%	-5%	-2
CC1Cc2ccccc2N1S(=O)(=O)c1cccc(C(=O)NCc2ccco2)c1 (stereo not given)	10µM*	.	?	.	.	.
CCc1ccccc1N(CC(=O)NC(C)c1ccccc1)S(C)(=O)=O (stereo not given)	.	1	.	-3%	-9%	.
CCOC(=O)Nc1ccc2c(c1)nc(CN1CCOCC1)n2C	0%	15	19%	?	24%	3
COc1ccc(OC)c(NC(=O)CCCc2ccccc2)c1	.	-1	.	-6%	4%	-3
Cc1ccc(-c2cc(C(=O)NCc3cccnc3)no2)cc1	-10%	53*	2%	-1%	111%	50*
CN1CCN(CC(=O)N2c3ccccc3C(C)(c3ccc(Cl)cc3)CC2(C)C)CC1 (stereo not given)	?	-5	?	?	.	-19
Cc1ccc(Cn2nnc3c(=O)[nH]c(C4CCN(S(=O)(=O)c5ccc(F)cc5)CC4)nc32)cc1	-6%	3	?	.	-5%	6
CC(C)COC(=O)NCCCOC(=O)Nc1ccccc1	11%	37*	11%	?	38%	16
CN(C)c1ccc(NC(=O)c2ccc(Cn3cc([N+](=O)[O-])cn3)cc2)cc1	-18%[46.1 µM]	50*	-19%[46.1 µM]	9%	17%	108*
CC(=O)c1ccc(NS(=O)(=O)c2ccc(N)cc2)cc1	0%	28*	-13%[14.2 µM]	19%	37%	50*
CCCCOc1ccccc1C1NC(=O)NC(C)=C1C(=O)OCc1ccco1 (stereo not given)	?	5	-6%	?	9.3µM*	9
O=C(NC1CCCC1)c1cc(-c2ccc(Cl)cc2Cl)on1	?	44*	1%[46.1 µM]	-20%	69%	105*
CCC(CC)NC(=O)c1cc2c(C)nn(Cc3ccccc3Cl)c2s1	-11%	-4	?	.	13µM*	-4
COc1ccc(CCNC(=O)c2ccccc2NS(=O)(=O)c2cc(C(=O)O)ccc2OC)cc1	-1%[46.1 µM]	-4	?	-3%	-19%	-6
CN(Cc1ccccc1)S(=O)(=O)c1ccc2c(c1)n(C)c(=O)n2C	9%	-3	?	8%[5.75 µM]	-15%	1
Cc1ccc(/C=N/Nc2ccc(C(=O)O)cc2)o1	-3%	30*	-16%	?	i	76*
O=C(/C=C/c1ccco1)Nc1ccc(Oc2ccc(Cl)cc2)cc1	?	-3	?	3%	8.3µM*	0
COc1ccc(-n2c(C)cc(C(=O)CCl)c2C)cc1	.	11	.	?	-12%	-6
Cn1c(NCCCN2CCOCC2)nc2c1c(=O)n(Cc1ccc(Cl)c(Cl)c1)c(=O)n2C	-26%	-3	?	.	13µM*	-5
Cc1cc(N2CCN(C(=O)c3ccco3)CC2)nc(-c2ccccc2)n1	11µM*	11	?	18%	?	-11
COc1ccc(-c2cc(CCCC(=O)NCCc3ccccc3)no2)cc1	-14%[46.1 µM]	64*	?	-4%	19%	67*
SMILES	Lassa entry inh	CHX counter	Marburg entry inh	Pf growth 96h	Pf growth 48h	Shiga toxin inh
CCCCC(=O)Nc1cc(-c2nc3ncccc3o2)ccc1C	-10%[46.1 µM]	-6	0%[46.1 µM]	58%[1.15 µM]	-55%[1.15 µM]	-3
C=C(C)C1CC=C(C)/C(=N/NC(=O)CCC(=O)Nc2ccccc2Cl)C1 (stereo not given)	8%[46.1 µM]	-1	-18%[46.1 µM]	22%	-2%	-14
Cc1ccnc2nc(C(=O)OCC(=O)Nc3ccc4c(c3)OC(F)(F)O4)nn12	12%	-2	-10%	0%	1%	-15
O=C(COC(=O)CNC(=O)c1cccs1)Nc1ccccc1C(F)(F)F	-30%	7	25%[46.1 µM]	6%	58%	-8
CC(=O)Nc1ccc(C(=O)OC2CCOC2=O)cc1 (stereo not given)	2%	-1	1%	-10%	-1%	21
CCCSc1nnc2c(n1)OC(c1sccc1C)Nc1ccccc1-2 (stereo not given)	28%[46.1 µM]	41*	?	.	.	66*
CN(C)C(=O)C1Cc2ccccc2CN1S(=O)(=O)c1ccc(F)cc1 (stereo not given)	.	1	.	4.1µM*	8%	-1
C=CCSc1nnc2c(n1)OC(c1ccco1)Nc1ccccc1-2 (stereo not given)	-2%	40*	4%	0%	20%	+
CC(C)(C)c1ccc(S(=O)(=O)CCc2ccccn2)cc1	?	27*	18%	-48%	.	54*
CCNc1nc(SC(C)C(=O)OC)nc(N(C)C)n1 (stereo not given)	-5%[46.1 µM]	-2	?	?	-5%	-21
O=C(/C=C/c1ccco1)N1CCC(Cc2ccccc2)CC1	10%	26*	?	12%[5.75 µM]	?	84*
Cc1cc(C)cc(NC(=O)CNS(=O)(=O)c2ccc3nc(C)sc3c2)c1	5%[46.1 µM]	.	-4%[46.1 µM]	.	.	.
Cc1cc(C)nc(Nc2n[nH]c(C)n2)n1	16%	-3	2%	-3%	1%	-1
COc1ccc(N(CC(=O)N2CCN(Cc3ccccc3)CC2)S(C)(=O)=O)cc1	.	0	.	379%	-7%	-7
CCCn1c(=O)c2c(nc(Br)n2CCC)n(C)c1=O	33%	-2	-21%	-11%	0%	-13
Nc1c(C(=O)NCc2ccccc2)c2nc3ccccc3nc2n1-c1ccc2c(c1)OCO2	?	13	?	?	-85%	1
Cc1ccc(Cn2c(O)c(N=O)c3ccccc32)cc1	?	-3	-19%[46.1 µM]	?	?	1
COc1cccc(CN2CCN(C(=O)c3ccc(-c4ccccc4)cc3)CC2)c1OC	-22%	0	?	2.9µM*	-23%	-8
O=c1c2ccccc2nc(Cc2ccccc2)n1-c1ccc(O)cc1	?	-2	?	0%	4%	22
c1cncc(-c2nc(-c3cccs3)cs2)c1	?	44*	17%	?	43%	53
Cc1cccc(N=Nc2ccc(N(C)C)cc2)c1	?	43*	?	148%	208%	126*
CC1=C(C(=O)Nc2ccccc2C)C(c2ccccc2)NC(=O)N1 (stereo not given)	.	14	.	-12%	.	-12
Cc1ccc(-n2c(SCC(=O)O)nc3sc4c(c3c2=O)CCCC4)cc1	?	5	12%[46.1 µM]	2.9µM*	11%	44
Cc1cccc(C)c1NC(=O)c1cc(S(=O)(=O)N2CCCc3ccccc32)ccc1F	-18%[46.1 µM]	.	.	.	.	.
CCOC(=O)c1c(NC(=O)c2ccn(CC)n2)sc2c1CCC2	-9%	-8	5%[46.1 µM]	?	6%	-5
O=C(NCc1ccco1)/C(=C/c1cccc(C(F)(F)F)c1)c1nc2ccccc2[nH]1	?	18*	?	?	?	-1
